This is a sample that favours compounds with a hit; in the whole collection about 14% have one here.
HSD17B inh: inhibitors of human HSD17B10 dehydrogenase. recombinant HSD17B10, NADH fluorescence kinetic. Q99714. Potency, µM (doses to about 57.1 µM), for inactives: at the highest dose activity change, negative = inhibition, actives largely listed as inhibitors. 75,000 tested, 7.6% active;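 also: the protocol describes HADH2 (HSD17B10) and not the HSD17B4 of the title; potency is read from the fitted curve at half-maximal effect; % is scaled to controls: 0 for no effect and ±100 for the full control effect; nearly all actives have a fitted effect of over 70% in size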
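His-tagged E. coli-expressed HADH2 at 20 nM in 100 mM Tris-HCl pH 9.0 with 0.01 % Tween-20, preincubated 15 min with compound at room temperature. Reaction with 1 mM NAD+ and 90 uM beta-hydroxybutyryl coenzyme A; NADH fluorescence (360/450 nm) read kinetically over 4 min, last minus first point.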
AID923: qHTS Assay for Allosteric/Competitive Inhibitors of Caspase-1: Spectroscopic Profiling in AFC Spectral Region; compound fluorescence, AFC spectral region (405/520 nm); Potency, µM (titrated, usually from 57.5 µM), for the others: at the top dose fluorescence increase, most hits filed as activators; 75,000 tested, 1.1% active; AID 923, 2007; also: potency is read from the fitted curve at half-maximal effect; 0% is about no effect
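Baseline compound fluorescence (AFC region, 405 nm ex/520 nm em) taken from the intercept of kinetic reads with 50 nM caspase-1 and 5 uM Ac-WEHD-AFC; normalized to an on-plate AFC standard curve; compounds titrated up to 57 uM.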
4MU fluor: 4-MU region autofluorescence; compound autofluorescence, 340/450 nm, 4-MU equivalents; active compounds read high; max dye-equivalent concentration, M; 59,000 tested, 11% active; in the data active = max dye-equivalent concentration above about 10 nM; inconclusive = mostly about 1.1 nM to 9.6 nM
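Compounds in 100 mM Tris, pH 8.0, sat 15 min at room temperature before fluorescence was read at 340 nm excitation/450 nm emission; a per-plate six-point 4-MU standard curve converted signals to dye-equivalent concentration at each compound concentration.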
HADH2 inhib: blocks human hydroxyacyl-CoA dehydrogenase type II. recombinant HADH2, NADH fluorescence, beta-hydroxybutyryl-CoA. Potency, µM (titrated, usually from 57.1 µM), for inactives: top-dose activity change, negative = inhibition, actives largely listed as inhibitors. 73,000 tested, 3.4% active. AID 886; also: potency is read from the fitted curve at half-maximal effect; % is scaled to controls: 0 for no effect and ±100 for the full control effect; nearly all actives have a fitted effect of over 60% in size
Target sequence (Q99714 whole entry, looked up, one chain of several): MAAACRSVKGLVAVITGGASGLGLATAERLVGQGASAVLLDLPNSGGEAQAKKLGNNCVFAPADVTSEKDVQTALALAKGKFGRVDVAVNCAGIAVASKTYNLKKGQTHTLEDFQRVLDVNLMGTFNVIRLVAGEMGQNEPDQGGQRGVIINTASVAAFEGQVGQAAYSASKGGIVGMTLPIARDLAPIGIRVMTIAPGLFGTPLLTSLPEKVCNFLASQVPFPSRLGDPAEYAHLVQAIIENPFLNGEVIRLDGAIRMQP
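Buffer 100 mM Tris-HCl pH 9.0/0.01% Tween-20; HADH2 20 nM; NAD+ 1 mM; beta-hydroxybutyryl-CoA 90 uM (all final). 15 min cpd preincubation, RT.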
CRE Fsk mod: CRE-bla signaling modulation under forskolin stimulation. CHO CRE-bla reporter (cAMP response element driving beta-lactamase), forskolin EC10, beta-lactamase ratio. AID 662. Potency, µM (doses to about 38.2 µM), without a hit: top-dose activity change, negative = inhibition, usual class: activators. 71,000 tested, 2.5% active; active = well fitted activation curve with a large enough effect in the signal ratio, with a control signal flat, not every such curve was filed as active; inconclusive = small, poorly fitted or top-dose-only effect, or effect the other way, or a change in a side signal; the % refers to the signal ratio; also: potency is read from the fitted curve at half-maximal effect; % of control where 0% means no effect
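Beta-lactamase reporter under a cAMP responsive element in CHO cells; compounds tested in titration series against EC10 NKH 477, 3 h at 37 °C. Read-out: CCF4 FRET ratio 460nm/530nm (excitation 405nm) giving %Activity, fitted to AC50.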
A350 autofl: A350 region autofluorescence; AID 590; 59,000 tested, 11% active; Compound autofluorescence, 340/450 nm, Alexa 350 dye-equivalents; active compounds read high; max dye-equivalent concentration, M; in the data active = max dye-equivalent concentration above about 10 nM; inconclusive = mostly about 1.1 nM to 9.6 nM
* = called active by the depositor; i = inactive; u = inconclusive; x = no result shown; [ ] = dose if it differs, or a comment. Unless noted, calls follow the shape of the dose curve; as a rule, active = well fitted curve in the direction sought with a large enough effect; inconclusive = small, poorly fitted or top-dose-only effect, or another doubt; inactive = no such curve, though single readings can be large; an effect the other way counts as inactive or inconclusive.

SMILES	HSD17B inh	AID923	4MU fluor	HADH2 inhib	CRE Fsk mod	A350 autofl
COC(=O)CCS(=O)(=O)c1ccc(Cl)c(Cl)c1	7.2%	0.7%	i	-3.7%	2.3%	i
CN1CCN(CCCNC(=O)c2cc3c(=O)n(C)c4ccccc4c3s2)CC1	25.1µM*	2.4%	x	93.6%	u	x
CCOC(=O)c1oc2ccccc2c1NC(=O)COc1cccc(OC)c1	-25.6%	-0.6%	3.01e-08M*	u	7.6%	3.01e-08M*
OC[C@@H]1O[C@@H](N2CCN([C@@H]3O[C@@H](CO)[C@@H](O)[C@H](O)[C@H]3O)CC2)[C@@H](O)[C@H](O)[C@H]1O	3.0%[11.4 µM]	2.4%[11.5 µM]	i	-1.5%[11.4 µM]	3.2%[7.6 µM]	i
O=C(Cn1cc(C(=O)c2cccs2)c2ccccc21)NCC1CCCO1 (configuration not stated)	-1.5%	0.0%	i	5.6%	-3.6%	u
CC(C)(C)OC(=O)N[C@@H](Cc1ccccc1)c1nnc(S(=O)(=O)Cc2ccccc2)o1	-12.6%	-1.3%	i	1.26µM*	u	i
O=C1NC(=S)S/C1=C1\Sc2ccccc2N1CCCS(=O)(=O)O	u	12.7%	u	2.51µM*	14.8%	u
CCCn1c(C)nc2c(NC3CCN(Cc4ccccc4)C3)nc(C)nc21 (configuration not stated)	7.9%	-0.5%	x	7.5%	u	x
O=C(NCc1ccccc1Cl)C1CCN(S(=O)(=O)N2CCC3(CC2)OCCO3)CC1	6.6%	-0.4%	i	8.4%	-26.5%	i
Cc1ccnc(NC(=O)c2cc(S(=O)(=O)N3CCCCC3)ccc2Cl)c1	20µM*	-0.2%	6.03e-08M*	9.8%	6.3%	5.1e-08M*
COc1ccc(C)cc1NC(=O)NC1CCN(Cc2ccccc2)CC1	5.1%	0.1%	i	4.1%	-9.7%	i
COc1ccc(OC)c2c1CCC2=O	x	x	1.6e-07M*	x	x	1.83e-07M*
NC(=O)C1CCN(C(=O)c2ccc(CS(=O)(=O)c3c(Cl)cccc3Cl)o2)CC1	0.4%	-2.8%	x	-0.4%	-7.1%	x
COC(=O)CSC1=C(C#N)C(c2ccc(C)cc2)C2=C(CCCC2=O)N1 (configuration not stated)	282.8%	3.7%	8.93e-08M*	4.6%	9.8%	1.16e-07M*
COc1ccc(C(=O)Nc2nnc(Cc3cccs3)s2)cc1OC	-5.3%	3.1%	i	1.5%	2.2%	i
CCn1cc(C(=O)NCCCN(C)C)c(=O)c2cc(F)c(N3CCN(C)CC3)cc21	x	x	1.17e-08M*	x	x	1.4e-08M*
COC(=O)c1ccc(Cn2cnc3c(cnn3-c3ccc(F)cc3)c2=O)o1	-28.9%	-1.4%	i	4.7%	u	i
CC1C2C(C)N(C)C(=O)N(C)C2N(C)C(=O)N1C (configuration not stated)	-0.8%	-0.1%	i	3.2%	1.7%	i
CN(C)CCCOC(=O)CCc1ccccc1	10.6%	-1.2%	i	5.8%	-6.6%	i
CC(=O)CC(=O)NC(=NC1CCCCC1)Nc1nc(C)cc(C)n1	-13.8%	0.2%	1.08e-08M*	-7.2%	2.4%	1.18e-08M*
CC(=O)C(C)Oc1ccc2c3c(c(=O)oc2c1C)CCCC3 (configuration not stated)	25.1µM*	5.5%	u	-126.5%	u	1.22e-08M*
Cc1ccc(-n2ncc3c(=O)[nH]c(SC(C)C)nc32)cc1	0.1%	-0.1%	x	10.1%	2µM*	x
COc1ccc(C(=O)N2CCC3(CC2)CCN(c2ncccn2)CC3)cc1	-8.5%	1.3%	i	-0.1%	-6.1%	i
CCOc1ccc(NC(=O)CN2CCN(CC(=O)Nc3ccc(F)c(F)c3)CC2)cc1	-3.3%	3.0%	i	3.7%	-2.6%	i
CCNc1nc(NC(C)C)nc(N(C#N)Cc2ccccc2)n1	-8.7%	0.7%	i	-4.8%	15.1%	i
SMILES	HSD17B inh	AID923	4MU fluor	HADH2 inhib	CRE Fsk mod	A350 autofl
CCOC(=O)CSc1nnc2n(Cc3ccccc3)c(=O)c3c4c(sc3n12)CCC4	x	x	i	x	x	i
COc1cccc(-n2c(SCC(N)=O)nc3c([nH]c4ccccc43)c2=O)c1	u	-0.2%	1.44e-08M*	u	21.8%	1.56e-08M*
COc1cc(NC(=O)c2ccco2)c(OC)cc1NC(=O)CSc1ncc(-c2ccc(F)cc2)[nH]1	31.6µM*	7.3%	1.75e-08M*	84.1%	u	2.82e-08M*
O=C(Nc1ccc(-c2nc3ccccc3o2)c(O)c1)c1cc(-n2cnnc2)ccc1Cl	20µM*	-2.0%	1.29e-07M*	25.1µM*	u	1.37e-07M*
CCCCNc1nc(C)nc2c1nc(C)n2CCC	14.8%	1.9%	x	13.0%	10µM*	x
COC(=O)c1[nH]c(C)c(/C(O)=C2\C(=O)C(=O)N(CCN(C)C)C2c2ccccc2OC)c1C (configuration not stated)	-2.7%	5.7%	1.03e-07M*	-8.7%	-3.5%	3.14e-08M*
COc1ccc(N(Cc2cc3cc(OC)ccc3[nH]c2=O)C(=O)c2cccnc2)cc1	u	1.0%	2.74e-07M*	u	5.8%	3.59e-07M*
C/C(N)=C(/C#N)C(=O)CSc1nc(C2CCCCC2)n(-c2ccccc2)n1	-7.9%	-2.7%	i	4.5%	5.4%	i
COc1ccc(NC(=O)COc2ccccc2)c(OC)c1	4.3%	0.7%	i	3.2%	-10.9%	i
CCOC(=O)c1ccccc1NC(=O)CSc1nc2ccccc2n1CC(=O)N1CCCC1	12.3%	-0.9%	i	1.3%	2µM*	i
O=C(NCc1ccco1)c1ccc2c(=O)n(CCC3=CCCCC3)c(=O)[nH]c2c1	31.6µM*	5.2%	i	-21.2%	u	i
Cc1ccc2[nH]c(-c3ccccc3)cc(=O)c2c1	31.6µM*	1.1%	x	-5.8%[11.4 µM]	1.58µM*	x
c1ccc(Nc2nc3ccccc3[nH]2)nc1	-2.6%	-2.8%	i	-28.9%	u	u
CCOC(=O)c1cc2c(ccn2-c2ccc(F)cc2)n1CC(=O)N1CCN(C(=O)c2ccco2)CC1	31.6µM*	-0.6%	i	-170.3%	u	i
CCOC(=O)N1CCC(Nc2nc3ccccc3n3nnnc23)CC1	12.6µM*	2.6%	1.05e-08M*	u	u	1.46e-08M*
COCCn1nnnc1CN1C2CCCC1CC(NC(C)=O)C2 (configuration not stated)	13.2%	0.3%	1.03e-08M*	-9.4%	-12.2%	1.55e-08M*
O=C(CC1Sc2ccccc2NC1=O)Nc1cccc(-c2nnc3n2CCCCC3)c1 (configuration not stated)	-20.4%	-3.9%	i	-26.7%	-11.7%	i
CC(NC(=O)Cc1ccccc1)c1nc2ccccc2[nH]1 (configuration not stated)	2.5%	-0.2%	x	-1.4%	-8.0%	x
CCCCNc1nc(C)nc2c1nc(-c1ccccc1)n2CC1CCN(C)CC1	25.1µM*	0.6%	x	12.2%	-2.7%	x
c1ccc(-c2cc(-c3nc(-c4ccccn4)no3)c3ccccc3n2)cc1	u	2.7%	x	12.2%	3.16µM*	x
COC(=O)[C@@]1(Cc2ccc(OC)cc2)[C@H]2c3cc(C(=O)N(C)C)n(Cc4ccsc4Br)c3C[C@H]2CN1C(=O)c1ccccc1	5.7%	2.9%	x	-0.1%	u	x

From PubChem BioAssay
